Experimental data taken from the supplement of paper PMC8728848.
The sample as a whole holds a higher share of the strongest signals than the screen did.

Columns and labels:
Test in all cases: glycan array binding signal (z-score within array); higher = stronger binding
Settings in all cases: glycan notation: IUPAC condensed, linker removed
[1] = biological target: Fuc(a1-2)Gal(b1-3)GalNAc
Outline: (§1)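 Glycan array data came from 3228 arrays in the Consortium for Functional Glycomics database, and only arrays with an available protein sequence were kept. Glycan names were put into IUPAC-condensed notation, and columns mapping to the same glycan were averaged. The binding signal is a within-array Z-score, averaged across arrays of one protein sequence run at different concentrations or buffers and across linkers. A negative Z-score can be read as non-binding.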

[2] = biological target: Fuc(a1-2)Gal(b1-3)GalNAc(a1-3)[Fuc(a1-2)]Gal(b1-4)GlcNAc
Outline: as §1

[3] = biological target: Fuc(a1-2)Gal(b1-3)GlcNAc
Outline: as §1

[4] = biological target: Fuc(a1-2)Gal(b1-3)GlcNAc(b1-2)Man(a1-3)[Fuc(a1-2)Gal(b1-3)GlcNAc(b1-2)Man(a1-6)]Man(b1-4)GlcNAc(b1-4)GlcNAc
Outline: as §1

[5] = biological target: Fuc(a1-2)Gal(b1-3)GlcNAc(b1-3)Gal(b1-4)Glc
Outline: as §1

[6] = biological target: Fuc(a1-2)Gal(b1-4)Glc6S
Outline: as §1

[7] = biological target: Fuc(a1-2)Gal(b1-4)GlcNAc(b1-3)Gal(b1-4)GlcNAc(b1-2)Man(a1-3)[Fuc(a1-2)Gal(b1-4)GlcNAc(b1-3)Gal(b1-4)GlcNAc(b1-2)Man(a1-6)]Man(b1-4)GlcNAc(b1-4)GlcNAc
Outline: as §1

[8] = biological target: Fuc(a1-2)[Gal(a1-3)]Gal(b1-3)GlcNAc
Outline: as §1

[9] = biological target: Fuc(a1-2)[Gal(a1-3)]Gal(b1-3)GlcNAc(b1-2)Man(a1-3)[Fuc(a1-2)[Gal(a1-3)]Gal(b1-3)GlcNAc(b1-2)Man(a1-6)]Man(b1-4)GlcNAc(b1-4)GlcNAc
Outline: as §1

[10] = biological target: Fuc(a1-2)[Gal(a1-3)]Gal(b1-4)GlcNAc
Outline: as §1

[11] = biological target: Fuc(a1-2)[Gal(a1-3)]Gal(b1-4)[Fuc(a1-3)]Glc
Outline: as §1

[12] = biological target: Fuc(a1-2)[GalNAc(a1-3)]Gal
Outline: as §1

[13] = biological target: Fuc(a1-2)[GalNAc(a1-3)]Gal(b1-3)GalNAc(b1-3)Gal(a1-4)Gal(b1-4)Glc
Outline: as §1

[14] = biological target: Fuc(a1-2)[GalNAc(a1-3)]Gal(b1-3)GlcNAc(b1-2)Man(a1-3)[Fuc(a1-2)[GalNAc(a1-3)]Gal(b1-3)GlcNAc(b1-2)Man(a1-6)]Man(b1-4)GlcNAc(b1-4)GlcNAc
Outline: as §1

[15] = biological target: Fuc(a1-2)[GalNAc(a1-3)]Gal(b1-4)Glc
Outline: as §1

[16] = biological target: Fuc(a1-3)[Gal(b1-4)]GlcNAc(b1-6)[Gal(b1-3)GlcNAc(b1-3)]Gal(b1-4)Glc
Outline: as §1

[17] = biological target: Fuc(a1-4)GlcNAc
Outline: as §1

[18] = biological target: Gal(a1-3)Gal(b1-4)GlcNAc(b1-2)Man(a1-3)[Gal(a1-3)Gal(b1-4)GlcNAc(b1-2)Man(a1-6)]Man(b1-4)GlcNAc(b1-4)GlcNAc
Outline: as §1

[19] = biological target: Gal(a1-4)Gal(b1-3)GlcNAc(b1-2)Man(a1-3)[Gal(a1-4)Gal(b1-3)GlcNAc(b1-2)Man(a1-6)]Man(b1-4)GlcNAc(b1-4)GlcNAc
Outline: as §1

[20] = biological target: Gal(a1-4)Gal(b1-4)GlcNAc(b1-3)Gal(b1-4)Glc
Outline: as §1

[21] = biological target: Gal(a1-4)GlcNAc
Outline: as §1

[22] = biological target: Gal(b1-3)GlcNAc(b1-2)Man
Outline: as §1

[23] = biological target: Gal(b1-3)GlcNAc(b1-2)[Gal(b1-3)GlcNAc(b1-6)]Man(a1-6)[Gal(b1-3)GlcNAc(b1-2)Man(a1-3)]Man(b1-4)GlcNAc(b1-4)GlcNAc
Outline: as §1

[24] = biological target: Gal(b1-3)GlcNAc(b1-3)Gal(b1-3)GlcNAc
Outline: as §1

[25] = biological target: Gal(b1-3)GlcNAc(b1-3)Gal(b1-4)[Fuc(a1-3)]GlcNAc
Outline: as §1

[26] = biological target: Gal(b1-3)GlcNAc(b1-6)Gal(b1-4)GlcNAc
Outline: as §1

[27] = biological target: Gal(b1-3)GlcNAc(b1-6)GalNAc
Outline: as §1

[28] = biological target: Gal(b1-4)GlcNAc
Outline: as §1

[29] = biological target: Gal(b1-4)GlcNAc(a1-6)Gal(b1-4)GlcNAc
Outline: as §1

[30] = biological target: Gal(b1-4)GlcNAc(b1-2)Man
Outline: as §1

[31] = biological target: Gal(b1-4)GlcNAc(b1-2)Man(a1-3)Man(b1-4)GlcNAc(b1-4)GlcNAc
Outline: as §1

[32] = biological target: Gal(b1-4)GlcNAc(b1-2)Man(a1-3)[GlcNAc(b1-2)Man(a1-6)]Man(b1-4)GlcNAc(b1-4)GlcNAc
Outline: as §1

[33] = biological target: Gal(b1-4)GlcNAc(b1-3)Gal(b1-4)Glc
Outline: as §1

B1: PX14379A-bvu-539-28-539 (Bacteroides vulgatus) (protein)
chain: EPYSEIIEEDYVPTEADEIALLATTYSQLRFVMDWYGLFDLQEESGDVIVTPTRPNGWDDGGTYKQMHKHTWDNQQGQPQSIWDYCYKGIANANKILKRADEGFFTEESKPKVVAEVKGVRALWYSILCDTHGNIPIQTSFSEEVPVQSTRKQVFDFIINELKEVMPNLPTEVNKSTYGRLTQWGAKCLMARMYLNAGVYTGTPMWNECLEQCNDIINSGLFSLETNYTDIFKTENSGCVETIFAIPYDEVYNEGDNNGPVFGAHMKFLSSNSRKVFNMQTTPWGGSAANPQFINSYDPDDMRLKYTWLQGDQYSPDGVLITTFPNKLPSIYKTDTDDGYRVGKYEIKVGAKSLLSNDFPYFRYTEVLLMKAECLLRLGQNETEAAHIVSQIRERAFRESAHPEKATVDAAWLKGDTHINYGTLDEKGQIDDAGNTEVVELGGLYDEWGWEFAAEARRRTDMIRFGTYQKKSWFNHTPTANDLNGNSILFPIHLDHLNTNPNLQQNPGYAGK
glycan array binding signal (z-score) [1]: -0.448 | glycan array binding signal (z-score) [2]: -0.426 | glycan array binding signal (z-score) [3]: -0.263 | glycan array binding signal (z-score) [4]: 8.31 | glycan array binding signal (z-score) [5]: -0.301 | glycan array binding signal (z-score) [6]: -0.232 | glycan array binding signal (z-score) [7]: 2.29 | glycan array binding signal (z-score) [8]: -0.419 | glycan array binding signal (z-score) [9]: 9.25 | glycan array binding signal (z-score) [10]: -0.199 | glycan array binding signal (z-score) [11]: -0.231 | glycan array binding signal (z-score) [12]: -0.215 | glycan array binding signal (z-score) [13]: -0.369 | glycan array binding signal (z-score) [14]: 1.23 | glycan array binding signal (z-score) [15]: -0.321 | glycan array binding signal (z-score) [16]: -0.44 | glycan array binding signal (z-score) [17]: -0.18 | glycan array binding signal (z-score) [18]: 3 | glycan array binding signal (z-score) [19]: 0.016 | glycan array binding signal (z-score) [20]: -0.391 | glycan array binding signal (z-score) [21]: -0.226 | glycan array binding signal (z-score) [22]: 0.056 | glycan array binding signal (z-score) [23]: 5.87 | glycan array binding signal (z-score) [24]: 0.03 | glycan array binding signal (z-score) [25]: -0.515 | glycan array binding signal (z-score) [26]: -0.27 | glycan array binding signal (z-score) [27]: -0.344 | glycan array binding signal (z-score) [28]: -0.29 | glycan array binding signal (z-score) [29]: -0.203 | glycan array binding signal (z-score) [30]: -0.28 | glycan array binding signal (z-score) [31]: 0.346 | glycan array binding signal (z-score) [32]: 3.64 | glycan array binding signal (z-score) [33]: -0.017
